# Screens deposited in PubChem BioAssay by National Center for Advancing Translational Sciences (NCATS).
# The list is not random: actives were taken first. Their share in the collection is about 19%.
# TDP1 block: inhibitors of human tyrosyl-DNA phosphodiesterase TDP1; recombinant TDP1, AlphaScreen DNA substrate cleavage; Potency, µM (doses to about 130 µM), inactives show at the highest dose activity change, negative = inhibition, usual class: inhibitors; 0.28% of 350,000 active; Q9NUW8; also: potency is read from the fitted curve at half-maximal effect; % is scaled to controls: 0 for no effect and ±100 for the full control effect; nearly all actives have a fitted effect of over 40% in size
# Target sequence (Q9NUW8 whole entry, looked up): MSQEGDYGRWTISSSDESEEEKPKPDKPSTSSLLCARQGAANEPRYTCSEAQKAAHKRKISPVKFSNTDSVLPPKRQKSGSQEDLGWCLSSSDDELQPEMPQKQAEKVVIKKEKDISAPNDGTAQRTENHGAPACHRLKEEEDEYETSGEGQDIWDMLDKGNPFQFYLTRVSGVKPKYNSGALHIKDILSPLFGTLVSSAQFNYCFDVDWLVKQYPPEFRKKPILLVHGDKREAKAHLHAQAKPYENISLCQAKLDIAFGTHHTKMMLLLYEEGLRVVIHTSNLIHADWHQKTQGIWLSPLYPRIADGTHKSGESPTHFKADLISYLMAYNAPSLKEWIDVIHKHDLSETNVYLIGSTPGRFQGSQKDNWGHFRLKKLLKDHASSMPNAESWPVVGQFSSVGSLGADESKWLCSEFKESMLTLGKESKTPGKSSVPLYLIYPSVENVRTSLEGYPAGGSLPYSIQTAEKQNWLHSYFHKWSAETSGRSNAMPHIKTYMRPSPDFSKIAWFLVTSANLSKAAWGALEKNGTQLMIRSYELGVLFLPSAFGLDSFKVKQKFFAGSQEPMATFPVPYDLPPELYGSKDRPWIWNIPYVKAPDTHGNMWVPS
#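 Steps: enzyme plus compound, 15 min RT; add biotin/phosphotyrosine-FITC oligonucleotide (15 nM final), react 5 min; add donor/acceptor beads (10 ug/ml final), 10 min; read AlphaScreen. Tdp1 at 1 nM final.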
# DT40 TDP1 CPT: growth inhibition of DT40 Tdp1-/-;hTDP1 cells with camptothecin (screen for TDP1 inhibitors); chicken DT40 Tdp1-/-;hTDP1 cells + 20 nM CPT, ATP luminescence, 48 h; Potency, µM (top dose mostly 46.2 µM), without a hit: at the highest dose activity change, negative = growth inhibition, most hits filed as inhibitors; 12% of 420,000 active; AID 686979; also: potency is read from the fitted curve at half-maximal effect; % is scaled to controls: 0 for no effect and ±100 for the full control effect; nearly all actives have a fitted effect of over 55% in size
#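 Cell growth measured by CellTiter-Glo luminescence after a minimum 48 h, 37 C compound exposure with 20 nM CPT in Tdp1-knockout DT40 cells stably expressing hTDP1, seeded 400/well; qHTS titration format.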
# IL1B secr inh: inhibitors of inflammasome signaling (IL-1 beta secretion). activity change, % at 57.5 µM. 4.7% of 360,000 active. THP-1 LPS/ATP IL-1B secretion, AlphaLISA, 16 h; active compounds read low. AID 743279; in the data active = activity change below about -50%; inconclusive = mostly about -30% to -49%; also: % is scaled to controls: 0 for no effect and ±100 for the full control effect
#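 Secreted IL-1B measured by AlphaLISA bead assay after 16 h compound exposure of THP-1 cells; compounds (final up to 57.5 uM) added 1 h before LPS (250 ng/mL) and ATP (1.25 mM) stimulation; lower signal means less secretion.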
# TGFb SMAD3 inh: TGF-b pathway inhibition; AID 588855; 1.2% of 410,000 active; HepG2 CAGA-GFP TGF-b/SMAD3 reporter, GFP fluorescence, 18 h; TGF-beta stimulated, 500 pg/mL final; Potency, µM (titrated, usually from 46.1 µM), for inactives: top-dose activity, negative = inhibition, most hits filed as inhibitors; also: potency is read from the fitted curve at half-maximal effect; % is scaled to controls: 0 for no effect and ±100 for the full control effect; nearly all actives have a fitted effect of over 65% in size
#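 Read-out: total well GFP (ex488/em500-530) summed from mean per-cell fluorescence. Cells: HEPG2 CAGA-GFP, 1% FBS DMEM, 18 h at 37 degrees C with 500 pg/mL final TGF-beta. Unstimulated wells served as the full-inhibition control; stimulated DMSO wells = 0%.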
# DT40 TDP1 no CPT: qHTS for Inhibitors of human tyrosyl-DNA phosphodiesterase 1 (TDP1): qHTS in cells in absence of CPT; DT40 Tdp1-/- hTDP1 cells, no CPT, ATP luminescence, 48 h; 15% of 420,000 active; Potency, µM (titrated, usually from 46.2 µM), for the others: top-dose activity change, negative = growth inhibition, usual class: inhibitors; AID 686978, 2013; also: potency is read from the fitted curve at half-maximal effect; % is scaled to controls: 0 for no effect and ±100 for the full control effect; nearly all actives have a fitted effect of over 55% in size
#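 Cells were dispensed at 400 per well, compounds added by pin tool, plates incubated ≥48 hr at 37 °C, then CellTiter-Glo added for 30 min at room temperature before luminescence reading. Line: DT40 Tdp1-/- complemented with hTDP1; camptothecin omitted.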
# HepG2 tox: counter-screen for TGF-b inhibitors: cytotoxicity in HepG2 cells | HepG2 CAGA-GFP viability, ATP luminescence, 18 h | Potency, µM (titrated, usually from 46.1 µM), for inactives: top-dose activity change, negative = cytotoxicity, hits mostly cytotoxic | 0.76% of 410,000 active | AID 588856; also: potency is read from the fitted curve at half-maximal effect
#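 HepG2 CAGA-GFP cells (1000/well, DMEM with 1% FBS) received compound, then TGF-beta at 500 pg/mL final, and were incubated 18 hours at 37 degrees C. Viability was read by CellTiter-Glo luminescence. Media-only wells were set as complete cell-killing and DMSO as no toxicity.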
# * marks the source's active call; other numbers are inactive results; ? = inconclusive; · = no result shown; [ ] = remark or other dose. Unless noted, calls follow the shape of the dose curve; as a rule, active = well fitted curve in the direction sought with a large enough effect; inconclusive = small, poorly fitted or top-dose-only effect, or another doubt; inactive = no such curve, though single readings can be large; an effect the other way counts as inactive or inconclusive.
SMILES,TDP1 block,DT40 TDP1 CPT,IL1B secr inh,TGFb SMAD3 inh,DT40 TDP1 no CPT,HepG2 tox
Cc1cc(C)c2c(=O)c3c(oc2c1)C(=O)N(CCO)C3c1cccc(O)c1 (centres undefined),5%,-14%,-58*,-1%,-16%,8%
NC(=O)C(CCc1nc2ccccc2[nH]1)NS(=O)(=O)c1ccccc1 (centres undefined),·,-11%,-18,-5%,?,-16%
CCN(CC(=O)Nc1c(F)cccc1F)C(=O)C1COc2ccccc2O1 (centres undefined),1%,-18%,8,3%,?,-8%
COc1cc(OC)c2c(-c3cccc(-c4ccc(N(C)C)cc4)c3)cc(=O)oc2c1,6%[56.1 µM],1.8µM*,65,1.1µM*,1.2µM*,-7%
COc1ccc(C(CNC(=O)COc2ccccc2C)N2CCCCC2)cc1 (centres undefined),4%,21µM*,-6,-9%,16µM*,-19%
Cc1nc(-c2cccc(S(=O)(=O)N3CCCCC3)c2)cs1,·,-14%,-89*,?,-26%,-32%
Cc1cccc(OCc2nnc(SCC(=O)N3CCN(c4ccccc4)CC3)o2)c1C,-1%[56.1 µM],?,-2,13%,18µM*,-1%
O=S(=O)(Nc1ccc(F)cc1F)c1ccc(Br)s1,-4%,-23%,·,0%,-20%,-2%
COc1cccc(CN2CCC(n3cc(C(=O)NC4CCCC4)nn3)CC2)c1O,·,14%[9.04 µM],·,·,-5%,·
CCOC(=O)c1sc(NC(=O)C2CCC2)cc1C,2%,-10%,?,1%,21µM*,-19%
O=C(CN1C(=O)c2cccnc2Oc2ccc(Cl)cc21)NCCC1=CCCCC1,5%,?,28,4%,-6%,13%
COC(=O)c1ccc(COc2ccc3c(C)c(C)c(=O)oc3c2)o1,-2%,-7%,0,3%,-14%,-37%
Cc1cc(Cl)c(S(=O)(=O)NCC2CCCO2)cc1OCC(=O)NC1CCCCC1 (centres undefined),4%,3%,-25,25%,-1%,-8%
OC(CNCCc1ccccc1)COc1ccc(OCC(O)CNCCc2ccccc2)cc1 (centres undefined),5%,-92%,-91*,?,16µM*,-90%
O=C1[C@H]2[C@H]3[C@H](O)[C@H](O)C/C(=N/OC[C@@H](O)COCc4ccco4)[C@H]3CC[C@@H]2C(=O)N1C1CCCCC1,4%[21 µM],·,·,·,·,·
O=C1OCC(c2ccc(Cl)s2)=C1c1ccccc1[N+](=O)[O-],·,0%,-65*,-1%,?,-9%
Cc1ccc(CN2C(=O)CN(C3CCC(C)CC3)C(=O)C2c2ccc(F)cc2)cc1 (centres undefined),5%,-28%,·,-7%,?,-2%
CC1=C(C(=O)NCc2ccc(Cl)cc2)C2(CCCCCC2)OC1=O,1%,?,·,-2%,-29%,-18%
O=C(CSc1ncc2c(n1)-c1ccccc1N(Cc1ccc(Cl)cc1)S2(=O)=O)c1ccc(Cl)cc1,-3%,?,·,-24%,?,-46%
c1ccc(-c2nc3ccccc3n2C(c2ccccc2)c2nc3ccccc3[nH]2)cc1 (centres undefined),·,?,7,·,?,·
O=C(Oc1ccccc1C(=O)Nc1ccccc1)c1ccc(Br)c([N+](=O)[O-])c1,6%,-21%,-73*,?,?,-5%
CC(C)c1ccccc1NC(=S)NCC1(N(C)C)CCCCC1,1%,-7%,-25,7%,5%,-24%
Cc1ccc(SCC(=O)Nc2cc(C)on2)cc1,3%,?,26,3%,-2%,-18%
CCOc1cc(C(=O)Nc2ccc3c(c2)n(C)c(=O)c(=O)n3C)cc(OCC)c1OCC,-4%[12.3 µM],?,·,-14%,?,-27%
CCN(c1ccccc1)S(=O)(=O)c1cccc(C(=O)N(C)CCOc2ccccc2)c1,-15%,15µM*,-17,8%,21µM*,4%
SMILES,TDP1 block,DT40 TDP1 CPT,IL1B secr inh,TGFb SMAD3 inh,DT40 TDP1 no CPT,HepG2 tox
CC1(C)OC(=O)C2=C(C[C@@H](CCc3ccccc3)O[C@H]2CCc2cccc(Cl)c2)O1,·,?,18,·,?,·
COc1ccc(-c2cc(C(=O)N(C)Cc3nc4ccccc4c(=O)[nH]3)c3ccccc3n2)cc1OC,0%,?,-24,2%,21µM*,-21%
C(=N\Nc1nncc2ccccc12)/c1ccccn1,8%,2.3µM*,150,?,2.9µM*,-98%
CCc1ccc(-n2cc(-c3ccc([N+](=O)[O-])cc3)[nH]c2=S)cc1,5%,3%,-26,-10%,-5%,-6%
COc1ccc(CCNC(=O)CC(C)(C)CC2=NS(=O)(=O)c3ccccc3N2)cc1OC,1%,-16%,-9,-4%,16%,-23%
O=C(c1cccs1)N1CCCc2cc(NS(=O)(=O)c3ccc(F)cc3F)ccc21,4%,21µM*,·,?,9.2µM*,-40%
CC1(C(=O)NC2CCCCC2)Cc2ccccc2C(=O)N1Cc1ccc(F)cc1 (centres undefined),-1%,?,·,·,?,0%
CCCOc1ccc2c(=O)c(-c3cc(C(=O)OC)oc3C)c(C)oc2c1,4%,13µM*,?,?,18µM*,-27%
COc1ccc(-c2csc(NC(=O)CCS(=O)(=O)c3ccccc3)n2)c(OC)c1,3%,?,-88*,?,8.2µM*,-99%
COc1ccc(-c2nnc(C3CCN(C(=O)c4ccccc4F)CC3)o2)cc1,-4%,5.2µM*,·,?,4.6µM*,-28%
Nc1nc(-c2ccccc2)cn1/N=C/c1ccccc1,4%,?,?,2%,23µM*,-1%
COc1ccccc1Nc1nn2c(=O)c3ccc(C(=O)N4CCC(C)CC4)cc3nc2s1,3%,23µM*,-5,-28%,18µM*,-18%
O=C(N/N=C/c1ccc([N+](=O)[O-])s1)c1ccncc1,0%,6.5µM*,-98*,?,6.5µM*,13µM*
CN1C2C=CC(=O)C1C1C(=O)N(c3ccccc3)C(=O)C12 (centres undefined),·,18µM*,-118*,0%,18µM*,-22%
Cc1nc(-n2nc(C)c(CCC(C)C)c2C)sc1C(=O)Nc1ccc(Cl)cc1,1%,?,·,-1%,?,2%
C=CCOC(=O)c1[nH]c2c(c1C)C(=O)CC(c1cc(OC)c(OC)c(OC)c1)C2 (centres undefined),0%,21µM*,?,-19%,7.3µM*,-26%
CC1CCC(NC(=O)c2cc(C3CC3)nn2-c2ccccc2)CC1 (centres undefined),-7%,?,?,?,?,-20%
CCOC(=O)c1ccc(S(=O)(=O)N2CCN(CC(=O)NC(=O)NC3CCCCC3)CC2)cc1,7%,-20%,-52*,-13%,5%,-1%
Cc1cccc(NC(=O)Cn2nnc(-c3nc(-c4ccncc4)no3)c2N)c1,3%,-22%,·,·,?,-13%
